Laboratory results from PubChem BioAssay AID588403 (Broad Institute, 2011).
The source made the active and inactive calls.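 Rule for the calls: active = dose-dependent signal loss with a fitted half-maximal concentration at or below 35 µM; inconclusive = flat fit with 30 to 70% signal loss, or poor fit; inactive = the rest.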

Assay: DiI-HDL fluorescence quenchers, cell-free, dose response, artefact control for SR-BI HDL uptake inhibitor project, biochemical, powder samples, plate reader fluorescence (AID 588403)
Details: cell-free DiI-HDL fluorescence quenching counter-screen, 30 min; series mostly up to 35 µM
With `COc1ccc(-c2cc(CC(=O)N(C3CCCCC3)C(C)C(=O)NC3CCCC3)no2)cc1OC` (stereo not given) the outcome was “inactive”.
For `CC(C(=O)NC1CCCC1)N(C(=O)Cn1nnc(-c2ccc(F)cc2)n1)C1CCCCC1` (stereo not given), the outcome was “inactive”.
With `O=C(Nc1nc(-c2ccc3c(c2)CCN3)cs1)c1ccco1` the outcome was “inactive”.
In the case of `CCC(=O)N1CCc2cc(-c3csc(NC(=O)c4cccc(OC(F)(F)F)c4)n3)ccc21`, the outcome is reported as “inactive”.
With `CCC(=O)N1CCc2cc(-c3cnc(NC(C)=O)[nH]3)ccc21` the outcome was “inactive”.
In the case of `CCC(=O)N1CCc2cc(-c3csc(NC(=O)c4ccco4)n3)ccc21`, the outcome is reported as “inactive”.
In the case of `COc1ccccc1-c1nnn(CC(=O)N(C2CCCCC2)C(C)C(=O)NC2CCCC2)n1` (stereo not given), the outcome is reported as “inactive”.
With `O=C(CN(C(=O)Cn1nnc(-c2ccc3c(c2)OCO3)n1)C1CCCCC1)NC1CCCC1` the outcome was “inactive”.
For `COC(=O)N1CCc2cc(-c3csc(NC(=O)c4ccco4)n3)ccc21`, the outcome was “inactive”.
With `CCCCCCC1CCC/C1=N\NC(N)=S` (stereo not given) the outcome was “inactive”.
In the case of `CCC(=O)N1CCc2cc(-c3coc(NC(=O)c4ccco4)n3)ccc21`, the outcome is reported as “inactive”.
In the case of `CCC(=O)N1CCc2cc(-c3coc(N)n3)ccc21`, the outcome is reported as “inactive”.
With `COc1cccc(-c2nnn(CC(=O)N(C3CCCCC3)C(C)C(=O)NC3CCCC3)n2)c1` (stereo not given) the outcome was “inactive”.
With `CC(C(=O)NC1CCCC1)N(C(=O)Cn1nnc(-c2ccccc2F)n1)C1CCCCC1` (stereo not given) the outcome was “inactive”.
For `COc1ccc(-c2nnn(CC(=O)N(C3CCCCC3)C(C)C(=O)NC3CCCC3)n2)cc1OC` (stereo not given), the outcome was “inactive”.
In the case of `CC(C(=O)NC1CCCC1)N(C(=O)Cn1nnc(-c2ccccc2Cl)n1)C1CCCCC1` (stereo not given), the outcome is reported as “inactive”.
With `CC(C)C(=O)N1CCc2cc(-c3csc(NC(=O)c4ccco4)n3)ccc21` the outcome was “inactive”.
For `CCC(=O)N1CCc2cc(-c3csc(NC(=O)c4cccc(OC)c4)n3)ccc21`, the outcome was “inactive”.
For `CS(=O)(=O)N1CCc2cc(-c3csc(NC(=O)c4ccco4)n3)ccc21`, the outcome was “inactive”.
In the case of `COc1ccc(-c2nnn(CC(=O)N(CC(=O)NC3CCCC3)C3CCCCC3)n2)cc1OC`, the outcome is reported as “inactive”.
For `CCC(=O)N1CCc2cc(-c3cnc(NC(=O)c4ccco4)[nH]3)ccc21`, the outcome was “inactive”.
In the case of `C[C@@H]1CN([C@H](C)CO)C(=O)c2cc(NC(=O)Cc3cn(C)c4ccccc34)ccc2O[C@H]1CN(C)S(=O)(=O)c1ccc(Cl)cc1`, the outcome is reported as “inactive”.
With `CC(C(=O)NC1CCCC1)N(C(=O)Cn1nnc(-c2cccc(F)c2)n1)C1CCCCC1` (stereo not given) the outcome was “inactive”.
In the case of `CCC(=O)N1CCc2cc(-c3csc(NC(=O)c4cccc(OC)n4)n3)ccc21`, the outcome is reported as “inactive”.
With `CCC(=O)N1CCc2cc(-c3csc(NC(=O)c4cc(OC)cc(OC)c4)n3)ccc21` the outcome was “inactive”.
For `CC(C(=O)NC1CCCC1)N(C(=O)Cn1nnc(-c2ccc(Cl)cc2)n1)C1CCCCC1` (stereo not given), the outcome was “inactive”.
With `O=C(Nc1nc(-c2ccc3c(c2)CCN3C(=O)C2CC2)cs1)c1ccco1` the outcome was “inactive”.
For `CCC(=O)N1CCc2cc(-c3csc(NC(=O)c4ccc(F)c(OC)c4)n3)ccc21`, the outcome was “inactive”.
For `Cc1ccc(-c2nnn(CC(=O)N(C3CCCCC3)C(C)C(=O)NC3CCCC3)n2)cc1` (stereo not given), the outcome was “inactive”.
For `CC(C(=O)NC1CCCC1)N(C(=O)Cn1nnc(-c2ccc3c(c2)OCO3)n1)C1CCCCC1` (stereo not given), the outcome was “inactive”.
